Results on 15 targets are retold here after the supplement of paper PMC10849652.

Targets with a hit are over-represented here; the source holds about 8,800 in all. About 0.5% of all pairs of compound and target were hits. Unmarked numbers belong to inactive results.

Holding throughout (assay): log2 fold change, soluble protein after heating vs DMSO (PISA); higher = thermal stabilisation; K562 lysate, 10 uM; active = over 0.2 and 3.5 SD of the protein, either way, in both replicates (recomputed)
Compound in experiment [1]: C#Cc1cccc(Nc2ncnc3cc(OCCOC)c(OCCOC)cc23)c1 [erlotinib]
The method in brief: (§1)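 Soluble protein was defined as the supernatant remaining after 21,000xg for 90 min, following pooling of heated aliquots and adjustment to 0.5% NP-40 at 4°C. Before that, crude K562 extract at 1 mg/mL protein in PBS pH 7.4 with 1 mM MgCl2 was treated with 10 μM compound for 30 min and heated for 3 min across 48°C-58°C. Quantification used TMTpro 16plex LC-MS/MS with channel sums equalised, and values are log-two fold changes in thermal stability relative to solvent controls from duplicates.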

Compound in experiment [2]: C/C(=N\NC(=O)C1=CC(=CC=C1)S(=O)(=O)N2CCOCC2)/C3=C(C=CC(=C3)Cl)O
The method in brief: as §1

Compound in experiment [3]: C1=CC(=CC=C1C2=NC3=C(N2)C=C(C=C3)C(=O)N)OC4=CC=C(C=C4)Cl
The essentials: as §1

Compound in experiment [4]: C1=CC2=C(C=CC(=C2)/C=C\3/C(=O)NC(=NCC4=CC=CS4)S3)N=C1
The method in brief:
as §1

Compound in experiment [5]: C1=CC2=NC=CN=C2C=C1/C=C/3\C(=O)NC(=O)S3
The essentials: as §1

Compound in experiment [6]: C1=CC=C(C=C1)C2=NC(=C(N2)C3=CC=NC=C3)C4=CC(=C(C=C4)Cl)O
The essentials: as §1

Compound in experiment [7]: C1=CC=C2C(=C1)C3=NNC4=CC=CC(=C43)C2=O
The method in brief: as §1

Compound in experiment [8]: C1CCN(C1)C(=O)NC2=CC=CC(=C2)NC3=NC=C(C(=N3)NCCC4=CN=CN4)Br
The method in brief:
as §1

Compound in experiment [9]: C1CN(CCC1(CC2=CC=C(C=C2)Cl)N)C3=NC=NC4=C3C=CN4
The essentials:
as §1

Compound in experiment [10]: C1COCCN1CCN2C3=CC=CC=C3N=C2NC(=O)C4=CC(=CC=C4)[N+](=O)[O-] [IRAK-1-4 Inhibitor I]
The method in brief:
as §1

UniProt Q8N1F8, sequence (Q8N1F8 whole entry, looked up): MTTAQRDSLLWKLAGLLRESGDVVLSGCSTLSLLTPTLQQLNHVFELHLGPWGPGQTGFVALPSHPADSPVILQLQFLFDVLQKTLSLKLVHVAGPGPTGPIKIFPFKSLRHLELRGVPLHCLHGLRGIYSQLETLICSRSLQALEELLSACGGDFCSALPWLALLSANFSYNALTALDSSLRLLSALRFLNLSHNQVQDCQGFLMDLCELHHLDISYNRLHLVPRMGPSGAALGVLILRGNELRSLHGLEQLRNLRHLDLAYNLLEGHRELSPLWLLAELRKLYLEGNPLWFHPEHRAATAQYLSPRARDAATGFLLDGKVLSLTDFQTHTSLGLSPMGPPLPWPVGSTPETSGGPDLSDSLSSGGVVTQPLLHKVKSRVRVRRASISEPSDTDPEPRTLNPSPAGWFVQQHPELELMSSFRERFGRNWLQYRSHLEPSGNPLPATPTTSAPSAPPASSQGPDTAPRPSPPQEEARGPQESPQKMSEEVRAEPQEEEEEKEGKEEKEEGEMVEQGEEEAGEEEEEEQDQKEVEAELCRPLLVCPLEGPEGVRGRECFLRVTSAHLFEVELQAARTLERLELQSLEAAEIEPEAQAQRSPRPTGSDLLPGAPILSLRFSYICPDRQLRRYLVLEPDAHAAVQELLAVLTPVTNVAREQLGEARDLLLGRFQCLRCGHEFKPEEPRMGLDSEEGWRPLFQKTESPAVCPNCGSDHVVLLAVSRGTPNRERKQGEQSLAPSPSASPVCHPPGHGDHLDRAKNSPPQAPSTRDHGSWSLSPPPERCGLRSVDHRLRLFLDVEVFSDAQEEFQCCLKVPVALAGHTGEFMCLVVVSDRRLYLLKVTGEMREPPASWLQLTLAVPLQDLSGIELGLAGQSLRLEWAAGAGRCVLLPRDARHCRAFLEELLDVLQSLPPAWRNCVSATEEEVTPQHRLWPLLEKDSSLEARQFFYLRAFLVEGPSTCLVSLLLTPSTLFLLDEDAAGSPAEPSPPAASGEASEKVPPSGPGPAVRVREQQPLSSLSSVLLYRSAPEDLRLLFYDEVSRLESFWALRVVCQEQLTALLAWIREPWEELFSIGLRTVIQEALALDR
UniProt Q9NZ72, sequence (Q9NZ72 whole entry, looked up): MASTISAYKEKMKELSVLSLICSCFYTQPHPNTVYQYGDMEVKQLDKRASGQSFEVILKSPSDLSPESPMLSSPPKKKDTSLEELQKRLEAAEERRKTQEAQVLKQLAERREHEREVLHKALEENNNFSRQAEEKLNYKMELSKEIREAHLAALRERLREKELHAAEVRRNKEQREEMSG
UniProt Q9C0B7, sequence (Q9C0B7 whole entry, looked up): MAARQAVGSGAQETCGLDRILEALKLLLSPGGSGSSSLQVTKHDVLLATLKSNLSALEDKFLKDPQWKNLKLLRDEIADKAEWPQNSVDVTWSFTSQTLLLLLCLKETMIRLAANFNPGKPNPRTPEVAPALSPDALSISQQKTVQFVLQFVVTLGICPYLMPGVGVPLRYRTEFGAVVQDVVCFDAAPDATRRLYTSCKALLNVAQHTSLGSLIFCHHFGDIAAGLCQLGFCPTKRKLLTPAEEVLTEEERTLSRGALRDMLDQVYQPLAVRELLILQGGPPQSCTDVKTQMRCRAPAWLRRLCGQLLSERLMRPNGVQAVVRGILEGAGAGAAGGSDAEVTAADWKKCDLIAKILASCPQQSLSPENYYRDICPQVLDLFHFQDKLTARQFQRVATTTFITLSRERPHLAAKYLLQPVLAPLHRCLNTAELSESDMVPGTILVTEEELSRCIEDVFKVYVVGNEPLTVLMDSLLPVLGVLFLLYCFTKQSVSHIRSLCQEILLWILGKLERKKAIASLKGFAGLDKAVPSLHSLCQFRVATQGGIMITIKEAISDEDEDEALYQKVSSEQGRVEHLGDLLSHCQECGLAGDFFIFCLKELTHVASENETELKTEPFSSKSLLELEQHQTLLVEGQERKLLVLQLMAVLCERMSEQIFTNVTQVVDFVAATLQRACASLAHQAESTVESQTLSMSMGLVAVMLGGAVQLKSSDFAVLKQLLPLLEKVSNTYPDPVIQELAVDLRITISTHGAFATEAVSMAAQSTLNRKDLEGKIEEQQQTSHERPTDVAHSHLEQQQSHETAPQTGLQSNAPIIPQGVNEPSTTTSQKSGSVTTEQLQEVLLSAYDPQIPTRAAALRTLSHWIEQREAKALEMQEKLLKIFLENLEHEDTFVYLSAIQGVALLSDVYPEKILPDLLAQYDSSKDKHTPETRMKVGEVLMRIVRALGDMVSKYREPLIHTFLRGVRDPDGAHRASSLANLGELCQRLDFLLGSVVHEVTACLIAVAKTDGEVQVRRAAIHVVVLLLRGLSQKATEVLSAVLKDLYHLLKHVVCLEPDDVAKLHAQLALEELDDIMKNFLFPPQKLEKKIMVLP
UniProt Q13573, sequence (Q13573 whole entry, looked up): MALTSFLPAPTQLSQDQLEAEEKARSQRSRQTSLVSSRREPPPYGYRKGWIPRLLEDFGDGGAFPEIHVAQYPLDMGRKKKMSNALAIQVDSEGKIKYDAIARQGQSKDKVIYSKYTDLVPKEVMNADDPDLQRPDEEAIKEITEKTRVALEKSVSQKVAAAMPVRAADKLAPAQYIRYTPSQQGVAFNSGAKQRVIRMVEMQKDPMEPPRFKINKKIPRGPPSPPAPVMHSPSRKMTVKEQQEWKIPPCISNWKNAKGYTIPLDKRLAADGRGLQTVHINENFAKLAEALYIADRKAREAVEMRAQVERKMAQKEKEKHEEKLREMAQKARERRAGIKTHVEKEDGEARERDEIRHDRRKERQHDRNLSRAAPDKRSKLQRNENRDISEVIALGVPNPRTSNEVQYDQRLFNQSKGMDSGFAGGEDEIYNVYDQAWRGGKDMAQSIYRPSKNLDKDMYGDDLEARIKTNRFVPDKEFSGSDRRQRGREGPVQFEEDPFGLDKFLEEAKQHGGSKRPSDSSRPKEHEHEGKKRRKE
UniProt P49281, sequence (P49281 whole entry, looked up): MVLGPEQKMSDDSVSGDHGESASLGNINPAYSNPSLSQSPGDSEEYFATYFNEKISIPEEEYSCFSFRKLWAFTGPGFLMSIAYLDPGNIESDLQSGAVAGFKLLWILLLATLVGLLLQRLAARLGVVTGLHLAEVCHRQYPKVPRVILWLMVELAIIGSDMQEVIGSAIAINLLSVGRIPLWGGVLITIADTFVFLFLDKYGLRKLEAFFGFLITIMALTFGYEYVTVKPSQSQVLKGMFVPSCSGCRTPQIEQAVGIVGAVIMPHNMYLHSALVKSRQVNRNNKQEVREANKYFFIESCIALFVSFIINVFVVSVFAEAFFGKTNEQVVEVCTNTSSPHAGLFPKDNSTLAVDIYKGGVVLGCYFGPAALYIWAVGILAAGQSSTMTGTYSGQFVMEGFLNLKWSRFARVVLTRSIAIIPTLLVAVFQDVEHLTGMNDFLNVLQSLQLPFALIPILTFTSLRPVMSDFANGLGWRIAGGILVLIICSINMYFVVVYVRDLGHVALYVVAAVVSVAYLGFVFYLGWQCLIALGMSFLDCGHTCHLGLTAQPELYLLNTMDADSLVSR
UniProt Q8NDV3, sequence (Q8NDV3 whole entry, looked up): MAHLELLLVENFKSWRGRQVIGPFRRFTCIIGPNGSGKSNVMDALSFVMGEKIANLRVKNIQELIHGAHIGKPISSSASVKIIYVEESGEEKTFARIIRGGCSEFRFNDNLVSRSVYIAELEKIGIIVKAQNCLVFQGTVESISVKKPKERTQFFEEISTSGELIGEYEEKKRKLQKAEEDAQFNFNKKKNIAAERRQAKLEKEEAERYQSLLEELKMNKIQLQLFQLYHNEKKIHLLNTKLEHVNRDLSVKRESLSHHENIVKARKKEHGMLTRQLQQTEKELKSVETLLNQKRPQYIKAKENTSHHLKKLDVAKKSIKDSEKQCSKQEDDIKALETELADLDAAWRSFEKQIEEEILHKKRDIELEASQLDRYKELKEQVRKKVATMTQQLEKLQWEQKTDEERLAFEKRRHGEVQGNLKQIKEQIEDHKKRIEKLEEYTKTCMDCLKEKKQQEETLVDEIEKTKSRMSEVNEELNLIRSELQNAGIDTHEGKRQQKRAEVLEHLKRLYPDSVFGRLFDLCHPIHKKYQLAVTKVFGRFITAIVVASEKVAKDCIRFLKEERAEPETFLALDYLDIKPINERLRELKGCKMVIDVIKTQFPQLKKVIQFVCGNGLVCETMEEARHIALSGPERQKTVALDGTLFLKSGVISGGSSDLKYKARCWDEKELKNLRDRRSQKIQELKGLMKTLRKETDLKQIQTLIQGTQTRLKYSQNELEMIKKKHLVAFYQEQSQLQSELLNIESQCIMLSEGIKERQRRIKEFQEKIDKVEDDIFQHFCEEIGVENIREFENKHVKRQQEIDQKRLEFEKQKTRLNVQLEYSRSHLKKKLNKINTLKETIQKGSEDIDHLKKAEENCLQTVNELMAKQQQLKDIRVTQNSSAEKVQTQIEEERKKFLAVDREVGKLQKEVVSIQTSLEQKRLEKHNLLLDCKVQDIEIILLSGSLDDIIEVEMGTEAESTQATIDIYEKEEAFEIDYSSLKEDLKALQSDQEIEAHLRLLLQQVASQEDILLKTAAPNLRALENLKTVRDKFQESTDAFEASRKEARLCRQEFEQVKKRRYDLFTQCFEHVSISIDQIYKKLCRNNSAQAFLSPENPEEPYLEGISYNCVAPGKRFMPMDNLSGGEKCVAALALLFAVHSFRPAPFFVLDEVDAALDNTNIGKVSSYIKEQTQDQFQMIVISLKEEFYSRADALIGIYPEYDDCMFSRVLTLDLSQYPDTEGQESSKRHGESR
UniProt Q96BD8, sequence (Q96BD8 whole entry, looked up): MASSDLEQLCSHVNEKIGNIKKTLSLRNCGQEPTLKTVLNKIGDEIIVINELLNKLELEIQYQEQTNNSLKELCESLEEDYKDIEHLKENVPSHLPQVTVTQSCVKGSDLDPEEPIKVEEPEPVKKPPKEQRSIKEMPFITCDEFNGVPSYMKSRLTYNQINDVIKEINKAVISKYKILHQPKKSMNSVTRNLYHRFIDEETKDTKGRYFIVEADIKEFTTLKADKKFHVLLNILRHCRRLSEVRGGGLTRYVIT

For SYPL1 (UniProt Q16563), the log2 fold change was 0.026 in experiment [1]; -0.017 in experiment [2]; -0.014 in experiment [3]; 0.016 in experiment [4]; 0.04 in [5]; 0.025 in experiment [6]. For the same target, the log2 fold change was 0.002 in experiment [7], 0.014 in [8], 0.002 in experiment [9] and 0.032 in experiment [10].
Turning to SKA1 (UniProt Q96BD8), the log2 fold change in experiment [1] is -0.029; in experiment [2], -0.015; in experiment [3] it was 0.029; in [4], 0.072; in [5], -0.062; in experiment [6], 0.065. For the same target, the log2 fold change is -0.06 in experiment [7], 0.02 in [8], -0.094 in experiment [9] and 0.013 in experiment [10].
For the target TAF6L (UniProt Q9Y6J9), the log2 fold change is -0.013 in experiment [1]; 0.174 in experiment [2]; -0.077 in experiment [3]; 0.005 in experiment [4]; 0.025 in experiment [5]; 0.055 in experiment [6]. For the same target, the log2 fold change in experiment [7] was 0.055; in experiment [8], 0.022; in experiment [9] it was -0.104; in experiment [10], 0.051.
On to SLC11A2 isoform 3 (UniProt P49281), for which the log2 fold change is -0.005 in experiment [1]; -0.041 in experiment [2]; -0.009 in experiment [3]; -0.013 in experiment [4]; 0 in experiment [5]; 0.011 in [6]. In addition, the log2 fold change in [7] is 0.046; in experiment [8] it was -0.004; in experiment [9], 0.026; in experiment [10], 0.024.
As to SRP54 (UniProt P61011), the log2 fold change was -0.026 in [1]; 0.017 in experiment [2]; 0.035 in experiment [3]; 0.023 in experiment [4]; -0.043 in experiment [5]; 0.005 in experiment [6]. Besides, the log2 fold change is -0.039 in [7], -0.047 in experiment [8], -0.003 in [9] and -0.014 in [10].
As to SPATS2 (UniProt Q86XZ4), the log2 fold change in experiment [1] was -0.012; in experiment [2], -0.127; in [3] it was -0.042; in experiment [4] it was 0.028; in experiment [5], -0.007; in [6] it was 0.017. Moreover, the log2 fold change in experiment [7] is -0.081; in experiment [8], 0.063; in experiment [9], 0.043; in [10], -0.066.
For STK11IP (UniProt Q8N1F8), the log2 fold change in experiment [1] was 0.015; in experiment [2] it was 0.008; in experiment [3] it was -0.002; in experiment [4], -0.071; in experiment [5], 0.007; in [6] it was -0.007. Further, the log2 fold change is 0.025 in [7], -0.029 in experiment [8], 0.033 in [9] and 0.053 in experiment [10].
For the target SYNE2 isoform 2 (UniProt Q8WXH0), the log2 fold change in experiment [1] is -0.09; in [2] it was -0.069; in [3], -0.023; in [4] it was -0.156; in experiment [5], -0.04; in experiment [6], -0.015. For the same target, the log2 fold change in experiment [7] was -0.146; in experiment [8] it was -0.064; in [9], 0.037; in experiment [10], 0.127.
For TANGO6 (UniProt Q9C0B7), the log2 fold change in [1] is 0.045; in [2] it was -0.04; in experiment [3] it was 0.012; in [4], -0.011; in experiment [5] it was 0.009; in [6], -0.049. The log2 fold change was -0.048 in experiment [7], 0.007 in experiment [8], 0.023 in [9] and 0.048 in [10].
Turning to SNW1 (UniProt Q13573), the log2 fold change in experiment [1] is -0.038; in experiment [2], -0.017; in experiment [3], 0.026; in [4] it was -0.018; in [5], -0.033; in experiment [6], -0.006. Moreover, the log2 fold change is -0.004 in experiment [7], 0.022 in experiment [8], -0.021 in experiment [9] and 0 in experiment [10].
SMC1B isoform 3 (UniProt Q8NDV3): the log2 fold change in experiment [1] was -0.002; in experiment [2], 0.265 (active); in [3], 0.003; in experiment [4], -0.04; in experiment [5], -0.067; in experiment [6], 0.02. Further, the log2 fold change in experiment [7] was -0.032; in experiment [8], 0.048; in experiment [9], 0.205; in experiment [10] it was 0.043.
Turning to SMC4 (UniProt Q9NTJ3), the log2 fold change in experiment [1] was -0.006; in experiment [2], -0.018; in experiment [3], -0.007; in experiment [4] it was 0; in [5], -0.026; in [6] it was 0. The log2 fold change in experiment [7] was -0.046; in [8] it was -0.015; in experiment [9], -0.014; in experiment [10] it was -0.009.
Take STMN3 (UniProt Q9NZ72): the log2 fold change is 0.012 in experiment [1]; 0.01 in experiment [2]; -0.003 in experiment [3]; -0.122 in experiment [4]; -0.062 in experiment [5]; -0.026 in [6]. The log2 fold change in experiment [7] is 0.043; in experiment [8], -0.097; in experiment [9], 0.091; in [10] it was -0.006.
Turning to SNRNP40 (UniProt Q96DI7), the log2 fold change in [1] is 0.025; in experiment [2] it was 0.046; in [3], -0.03; in [4], -0.031; in experiment [5], -0.031; in [6], 0.009. The log2 fold change in experiment [7] was 0.011; in experiment [8], 0.02; in experiment [9], -0.004; in experiment [10] it was 0.01.
On to SSB (UniProt E7ERC4), for which the log2 fold change in experiment [1] was -0.03; in [2], 0.071; in [3], -0.063; in experiment [4], 0; in experiment [5], 0.02; in experiment [6] it was 0.015. Also, the log2 fold change in experiment [7] was -0.142; in [8], 0.089; in [9], 0.01; in experiment [10], -0.043.
